Inconclusive results are not listed. Active and inactive are the calls of the source. Calls come from the whole dose curve. Bridge positions count the residues as written; N and C are the ends. Square brackets hold non-standard residues; d marks the D form. Peptide text beside a SMILES is read from it. Orn = NCCC[CH](N)C(=O)O; Mpa = O=C(O)CCS
Tests used:
[1] = Primary qHTS for inhibitors of SARS-S pseudo-typed particle cell entry (AID 1479145); settings: outcome: dose series up to 57.1 µM unless noted; note: nearly all actives have a fitted effect of over 45% in size; for activity change, negative = inhibition: % is set by controls: 0 for no effect and ±100 for the full control effect
[2] = Primary qHTS for Huh7 cytotoxicity: counterscreen for inhibitors of MERS-S pseudotyped particle cell entry (AID 1479147); settings: outcome: dose series up to 57.1 µM unless noted
[3] = Primary qHTS for inhibitors of MERS-S pseudo-typed particle cell entry (AID 1479149); settings: outcome: dose series up to 57.1 µM unless noted; note: nearly all actives have a fitted effect of over 60% in size; for activity change, negative = inhibition: % is set by controls: 0 for no effect and ±100 for the full control effect
[4] = Primary qHTS for Vero E6 cytotoxicity: counterscreen for inhibitors of SARS-S pseudo-typed particle cell entry (AID 1479150); settings: outcome: dose series up to 57.1 µM unless noted; for activity change, negative = cytotoxicity: % is set by controls: 0 for no effect and ±100 for the full control effect
[5] = Cytotoxicity counterscreen for inhibitors of SARS-CoV-2 cell entry (AID 1645845); settings: outcome: dose series up to 57.1 µM unless noted; note: nearly all actives have a fitted effect of over 50% in size; for activity change, negative = cytotoxicity: % is set by controls: 0 for no effect and ±100 for the full control effect
Summary of the method: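 48 h compound treatment (after 1 h preincubation), HEK293-ACE2 cells, 37 C/5% CO2; ATP luminescence endpoint; normalized to cell wells and media blanks.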

[6] = Primary qHTS to identify inhibitors of SARS-CoV-2 cell entry (AID 1645846); settings: SARS-CoV-2 pseudovirus cell entry assay, luminescence; activity change, negative = inhibition: at 57.1 µM (top of the series) unless noted; note: nearly all actives have a fitted effect of over 45% in size
Summary of the method: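 Inhibition of spike-mediated entry was scored in human ACE2-transfected Expi293F cells. Particles were MLV-pseudotyped with Wuhan-Hu-1 S carrying a 19-aa C-terminal deletion; signal was luciferase after two days, scaled between spike PP and fusion-protein-free PP.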

O=C(Cc1cccs1)NC1C(=O)N2C(C(=O)[O-])=C(C[n+]3ccccc3)CSC12 (stereo not drawn)
inactive: Potency [1] | Potency [2] | Potency [3] | Potency [4] | Potency [5]
-15.7%: activity change, negative = inhibition [6]

NCCCC[C@H](N)C(=O)O
inactive: outcome [1] inactive [at 0.573 µM] | outcome [2] inactive [at 0.573 µM] | outcome [3] inactive [at 0.573 µM] | activity change, negative = cytotoxicity [4] 2.08% [at 0.573 µM] | activity change, negative = cytotoxicity [5] 2.36% [at 0.702 µM] | outcome [6] inactive [at 0.702 µM]

CCOc1ccc(Cc2cc([C@@]34OC[C@@](CO)(O3)[C@@H](O)[C@H](O)[C@H]4O)ccc2Cl)cc1
inactive: Potency [1] | Potency [2] | Potency [3] | Potency [4] | Potency [5]
-29.2%: activity change, negative = inhibition [6]

CC(C)[C@H](N)C(=O)O
-17.8%: activity change, negative = inhibition [6]
inactive: Potency [1] | Potency [2] | Potency [3] | Potency [4] | Potency [5]

CCCCCCCCCCCCCC(=O)OCC(COP(=O)([O-])OCC[N+](C)(C)C)OC(=O)CCCCCCCCCCCCC (stereo not drawn)
inactive: Potency [1] | Potency [2] | Potency [3] | Potency [4] | Potency [5]
-12.7%: activity change, negative = inhibition [6]

CCC(=C(CC)c1ccc(OP(=O)(O)O)cc1)c1ccc(OP(=O)(O)O)cc1
-22.1% [at 0.702 µM]: activity change, negative = inhibition [6]
inactive: activity change, negative = inhibition [1] -9.86% [at 0.573 µM] | outcome [2] inactive [at 0.573 µM] | outcome [3] inactive [at 0.573 µM] | activity change, negative = cytotoxicity [4] -3.89% [at 0.573 µM] | activity change, negative = cytotoxicity [5] 1.12% [at 0.702 µM]

OCCOCCOCCO
inactive: Potency [1] | Potency [2] | Potency [3] | Potency [4] | Potency [5] | Potency [6]

O=C(Cn1cnnn1)N[C@@H]1C(=O)N2C(C(=O)O)=C(CSc3nncs3)CS[C@H]12
-9.88%: activity change, negative = inhibition [6]
inactive: Potency [1] | Potency [2] | Potency [3] | Potency [4] | Potency [5]

C=C1CC2C3CCC4=CC(=O)C=C[C@]4(C)[C@@]3(F)[C@@H](O)C[C@]2(C)[C@@]1(O)C(=O)COC(C)=O (stereo partly drawn)
inactive: Potency [1] | Potency [2] | Potency [3] | Potency [4] | Potency [5] | Potency [6]

C=CC1=C(C(=O)O)N2C(=O)[C@@H](NC(=O)/C(=N\OCC(=O)O)c3csc(N)n3)[C@H]2SC1
inactive: Potency [1] | Potency [2] | Potency [3] | Potency [4] | Potency [5]
-7.67%: activity change, negative = inhibition [6]

[2H]N[C@@H](Cc1ccccc1)C(=O)N1CCC[C@H]1C(=O)N[C@@H](CCCNC(=N)N)C(=O)N1CCC[C@H]1C(=O)NCC(=O)NCC(=O)NCC(=O)NCC(=O)N[C@@H](CC(N)=O)C(=O)NCC(=O)N[C@@H](CC(=O)O)C(=O)N[C@@H](Cc1ccccc1)C(=O)N[C@@H](CCC(=O)O)C(=O)N[C@@H](CCC(=O)O)C(=O)N[C@H](C(=O)N1CCC[C@H]1C(=O)N[C@@H](CCC(=O)O)C(=O)N[C@@H](CCC(=O)O)C(=O)N[C@@H](Cc1ccc(O)cc1)C(=O)N[C@@H](CC(C)C)C(=O)O)[C@@H](C)CC
-18.8% [at 11.3 µM]: activity change, negative = inhibition [6]
inactive: activity change, negative = inhibition [1] -29.4% [at 11.4 µM] | outcome [2] inactive [at 11.4 µM] | activity change, negative = inhibition [3] -9.94% [at 11.4 µM] | activity change, negative = cytotoxicity [4] -0.847% [at 11.4 µM] | activity change, negative = cytotoxicity [5] 2.97% [at 11.3 µM]

OC[C@@H](O)C(O)[C@H](O)CO
2.94%: activity change, negative = inhibition [6]
inactive: Potency [1] | Potency [2] | Potency [3] | Potency [4] | Potency [5]

CC(O)C(CO)NC(=O)C1CSSCC(NC(=O)C(N)Cc2ccccc2)C(=O)NC(Cc2ccccc2)C(=O)NC(Cc2c[nH]c3ccccc23)C(=O)NC(CCCCN)C(=O)NC(C(C)O)C(=O)N1 (stereo not drawn)
-15.6% [at 27.1 µM]: activity change, negative = inhibition [6]
inactive: Potency [1] | Potency [2] | Potency [3] | Potency [4] | Potency [5]

Nc1c(Br)cc(Br)cc1CNC1CCC(O)CC1 (stereo not drawn)
-18.6%: activity change, negative = inhibition [6]
inactive: Potency [1] | Potency [2] | Potency [3] | Potency [4] | Potency [5]

CN1CCc2nc(C(=O)N[C@@H]3C[C@@H](C(=O)N(C)C)CC[C@@H]3NC(=O)C(=O)Nc3ccc(Cl)cn3)sc2C1
-19.9%: activity change, negative = inhibition [6]
inactive: Potency [1] | Potency [2] | Potency [3] | Potency [4] | Potency [5]

CC(C)(C)C(=O)OCC(=O)[C@H]1CC[C@H]2[C@@H]3CCC4=CC(=O)CC[C@]4(C)[C@H]3CC[C@]12C
inactive: Potency [1] | Potency [2] | Potency [3] | Potency [4] | Potency [5]
-13%: activity change, negative = inhibition [6]

C=C1/C(=C/C=C2\CCC[C@]3(C)[C@@H]([C@H](C)CCCC(C)(C)O)CC[C@@H]23)C[C@@H](O)[C@@H](OCCCO)[C@@H]1O
-12.1%: activity change, negative = inhibition [6]
inactive: Potency [1] | Potency [2] | Potency [3] | Potency [4] | Potency [5]

CC1CC2C3CCC4=CC(=O)C=CC4(C)C3(F)C(O)CC2(C)C1(O)C(=O)COC(=O)c1cccc(S(=O)(=O)O)c1 (stereo not drawn)
inactive: Potency [1] | Potency [2] | Potency [3] | Potency [4] | Potency [5]
4.79%: activity change, negative = inhibition [6]

CCOc1ccc(CC2NC(=O)CCSSCC(C(=O)N3CCCC3C(=O)NC(CCCN)C(=O)NCC(N)=O)NC(=O)C(CC(N)=O)NC(=O)C(C(C)O)NC(=O)C(C(C)CC)NC2=O)cc1 (stereo not drawn) ([Mpa]Y(Et)ITNCP[Orn]G-NH2; disulfide 1-6; configuration not given here)
inactive: Potency [1] | Potency [2] | Potency [3] | Potency [4] | Potency [5]
-38.4%: activity change, negative = inhibition [6]

CO/N=C(\C(=O)N[C@@H]1C(=O)N2C(C(=O)O)=C(Cn3ccc(=N)n3CCO)CS[C@H]12)c1csc(N)n1
-19.1%: activity change, negative = inhibition [6]
inactive: Potency [1] | Potency [2] | Potency [3] | Potency [4] | Potency [5]

CN(CCCCCCN(C)C(=O)Oc1ccc[n+](C)c1)C(=O)Oc1ccc[n+](C)c1
-28.5%: activity change, negative = inhibition [6]
inactive: Potency [1] | Potency [2] | Potency [3] | Potency [4] | Potency [5]

CCCCCCCCCCCCCCCC(=O)OC1C(SC)OC(C(NC(=O)C2CC(CCC)CN2C)C(C)Cl)C(O)C1O (stereo not drawn)
inactive: Potency [1] | Potency [2] | Potency [3] | Potency [4] | Potency [5]
-14%: activity change, negative = inhibition [6]

Cn1cc(OCC(O)CNC(C)(C)C)c2ccccc2c1=O (stereo not drawn)
inactive: Potency [1] | Potency [2] | Potency [3] | Potency [4] | Potency [5]
-17.6%: activity change, negative = inhibition [6]

NC(=O)C1CCCN1C(=O)C(Cc1cnc[nH]1)NC(=O)C1CCC(=O)N1 (stereo not drawn)
inactive: Potency [1] | Potency [2] | Potency [3] | Potency [4] | Potency [5] | Potency [6]

CCCN(CC)C(CC)C(=O)Nc1c(C)cccc1C (stereo not drawn)
inactive: Potency [1] | Potency [2] | Potency [3] | Potency [4] | Potency [5]
-22.8%: activity change, negative = inhibition [6]

Nc1c(CC(=O)O)cccc1C(=O)c1ccccc1
inactive: Potency [1] | Potency [2] | Potency [3] | Potency [4] | Potency [5] | Potency [6]

CCOC(=O)[C@H](CS)NCCN[C@@H](CS)C(=O)OCC
inactive: Potency [1] | Potency [2] | Potency [3] | Potency [4] | Potency [5] | Potency [6]

NC(C(=O)NC1C(=O)N2C(C(=O)O)=C(CSc3cn[nH]n3)CSC12)c1ccc(O)cc1 (stereo not drawn)
inactive: Potency [1] | Potency [2] | Potency [3] | Potency [4] | Potency [5]
-22%: activity change, negative = inhibition [6]

CCCCCCCCCCCCCCCC(=O)OCC(=O)[C@@]1(O)[C@H](C)C[C@H]2[C@@H]3CCC4=CC(=O)C=C[C@]4(C)[C@@]3(F)[C@@H](O)C[C@@]21C
3.26%: activity change, negative = inhibition [6]
inactive: Potency [1] | Potency [2] | Potency [3] | Potency [4] | Potency [5]

COC(=O)CCC(=O)CN
inactive: Potency [1] | Potency [2] | Potency [3] | Potency [4] | Potency [5] | Potency [6]

C[C@H](CCC(=O)O)[C@H]1CC[C@H]2[C@@H]3[C@H](O)C[C@@H]4C[C@H](O)CC[C@]4(C)[C@H]3C[C@H](O)[C@]12C
inactive: Potency [1] | Potency [2] | Potency [3] | Potency [4] | Potency [5] | Potency [6]

C=CCOc1ccc(CC(=O)O)cc1Cl
-9.87% [at 114 µM]: activity change, negative = inhibition [6]
inactive: Potency [1] | Potency [2] | Potency [3] | Potency [4] | Potency [5]

Nc1nc(CC(=O)Nc2ccc(CCNC[C@H](O)c3ccccc3)cc2)cs1
inactive: Potency [1] | Potency [2] | Potency [3] | Potency [4] | Potency [5]
-24.2%: activity change, negative = inhibition [6]

— PubChem BioAssay (NCATS)
